An excerpt weighted towards active compounds, which were near 4.8% of everything screened.
SMARCA2 act – activators of SMARCA2 function; MG213 cells, MMTV-luciferase reporter, dexamethasone, overnight; activation, % at 9.1 µM; AID 652017; hit rate 1% among 370,000; in the data active = activation above about 7.8%;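 also: 0% = vehicle wells and 100% = reference activator wells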
DAX1 inh-1 – inhibits human nuclear receptor DAX1. hit rate 0.99% among 340,000. HEK293 Gal4-DAX1 luciferase reporter, luminescence. inhibition, % at 6.75 µM. P51843;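 active = inhibition above the mean over all tested compounds plus 3 SD, cut at about 4.2% in these data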;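 also: 0% = DAX1-transfected cells with DMSO and 100% = empty-vector control cells with DMSO; inhibition shows as a rise in luminescence from relieved DAX1 repression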
Target sequence (P51843 207-470 limits assumed): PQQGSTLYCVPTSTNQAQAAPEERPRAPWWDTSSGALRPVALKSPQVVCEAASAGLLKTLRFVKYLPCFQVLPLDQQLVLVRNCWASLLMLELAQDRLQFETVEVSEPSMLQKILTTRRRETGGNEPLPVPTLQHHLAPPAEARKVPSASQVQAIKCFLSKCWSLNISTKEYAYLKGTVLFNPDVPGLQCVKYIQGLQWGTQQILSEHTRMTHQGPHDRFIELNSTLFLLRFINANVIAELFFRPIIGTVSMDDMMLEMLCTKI
hcDAF-12 act – activators of H. contortus DAF-12 nuclear receptor; HEK293 hcDAF-12 lit1-tk-luc reporter, luminescence; 0% DMSO, 100% Δ7-dafachronic acid; activation, % at 6.8 µM; hit rate 1.4% among 370,000; AID 652067;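 active = activation above the mean of all tested compounds plus 3 SD, cut at about 5.5% in these data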;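 also: 100% = response to 3 µM Δ7-dafachronic acid high control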
DAX1 inh-2 – DAX1 (NR0B1) inhibition, primary screen; HEK293T StAR-luciferase reporter, SF-1/DAX-1 repression relief; hit rate 1.1% among 370,000; inhibition, % at 6.8 µM;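 active = inhibition above the mean over all tested compounds plus 3 SD, cut at about 3.6% in these data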;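 also: 0% = DAX-1 cells with DMSO and 100% = cells lacking DAX-1 with DMSO; higher inhibition means more luminescence from relief of DAX-1 repression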
ssDAF-12 act – activators of S. stercoralis DAF-12 nuclear receptor; HEK293 ssDAF-12/GRIP1 lit1-tk-luc reporter, luminescence; % of 3 µM dafachronic acid response; activation, % at 6.8 µM; hit rate 1% among 370,000; AID 652126;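 active = activation above the mean over all tested compounds plus 3 SD, cut at about 0.9% in these data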;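 also: 0% = DMSO-only wells and 100% = 3 µM delta7-dafachronic acid wells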
hgDAF-12 ag – activates the H. glycines DAF-12 receptor ligand-binding domain; hit rate 1.8% among 370,000; activation, % at 6.8 µM; HEK293 GAL4-hgDAF12 UAS-luciferase reporter, agonist luminescence; normalized to butyrate control;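 active = activation above a cutoff set at the mean of all screened compounds plus 3 SD, cut at about 10% in these data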;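 also: 0% = DMSO wells and 100% = sodium butyrate wells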
SMARCA2 conf – confirmation of SMARCA2 (BRM) function activators; shares compounds with SMARCA2 act; hit rate 30% among 3,500; activation, % at 9.1 µM; MG213 cells, MMTV-luciferase with dexamethasone, luminescence, overnight; MG213 cells expressing E1A, Rb sequestered; DMSO wells 0%, reference activator 100%;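 active = activation above its plate's cutoff, the mean activation of tested wells plus 3 SD, cut at about 7.9% in these data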
VP16 Luc act – GAL4-VP16 reporter activation counter-screen; shares compounds with SMARCA2 act; activation, % at 9.1 µM; hit rate 41% among 3,500; HEK293 GAL4-VP16 pG5luc reporter, luciferase luminescence; scaled: DMSO wells 0%, SAHA wells 100%;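 active = activation above the solvent-only control well mean plus 3 SD, averaged across control plates, cut at about 5.2% in these data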
An asterisk follows results filed as active; / = no result shown.

SMILES | SMARCA2 act | DAX1 inh-1 | hcDAF-12 act | DAX1 inh-2 | ssDAF-12 act | hgDAF-12 ag | SMARCA2 conf | VP16 Luc act
CO/N=C/C(NC(=O)c1ccc(C(F)(F)F)cc1)C(=O)OC (configuration not stated) | -2.3 | -1.0 | -1.7 | 1.4 | -0.8 | -1.6 | / | /
C/C(=N\NC(=O)c1ccccc1OCc1ccc(F)cc1)c1ccccn1 | 17.3* | 0.1 | -0.9 | -2.0 | -0.9 | 6.0 | -15.1 | 7.6*
O=C(NCCCc1ccccc1)OC1CCC12CCC(c1ccccc1)CC2 (configuration not stated) | -1.5 | / | -1.3 | 0.0 | -1.5 | -0.8 | / | /
CN1C(=O)C(C)(C)c2cc(S(=O)(=O)N3CCCC(C(=O)NCc4ccccc4Cl)C3)ccc21 (configuration not stated) | 10.3* | 0.0 | -0.4 | -1.1 | -1.1 | -0.2 | -3.1 | 3.9
O=C(OC1CCOC1=O)c1ccc2ncsc2c1 (configuration not stated) | 11.7* | -0.3 | -0.4 | 0.5 | -0.5 | 1.2 | 0.4 | 0.0
Cc1ccc(C(=O)CSc2nnc(-c3ccco3)n2Cc2ccccc2)cc1 | 11.4* | -0.1 | -1.7 | -0.4 | -1.5 | 3.4 | 6.0 | 4.2
c1ccc(CSc2nnc(NC3CCCCC3)s2)cc1 | 15.5* | 3.7 | 1.4 | 3.2 | -0.4 | 11.9* | 6.2 | 8.6*
CCC(CC)C(=O)Nc1cccc(C(=O)NCCc2ccccc2)c1 | -2.3 | 0.9 | 1.7 | 1.4 | -1.4 | 7.9 | / | /
CSc1ccccc1NC(=O)c1cc(C(C)C)on1 | 8.0* | 0.7 | 6.4* | 0.6 | 0.1 | 5.5 | 3.2 | 7.9*
O=C1c2nc3cc(-c4ccco4)[nH]n3c(=O)c2CN1C1CCCCC1 | 11.0* | / | -0.3 | 0.5 | -1.6 | 1.9 | -2.5 | 2.4
CCCNS(=O)(=O)c1cc(CN2C(=O)c3cccnc3C2=O)ccc1OC | -0.8 | -0.8 | -0.3 | 0.1 | -1.2 | -0.5 | / | /
CCCCCCC[C@H](N)[C@H](O)C(=O)N(C)[C@@H](CCS(C)=O)C(=O)N[C@@H](Cc1ccc(O)cc1)C(=O)O (some centres not stated) | / | / | -0.8 | / | -0.8 | 1.1 | / | /
N/C(=N\N=C\c1ccc([N+](=O)[O-])cc1)c1nonc1N | 14.5* | 0.5 | 1.6 | 1.0 | -1.1 | 10.7* | 3.5 | 9.1*
N#CC1CCN(c2nc(-c3ccc(Br)cc3)cs2)CC1 | / | / | -0.7 | / | -0.9 | 9.1 | / | /
Nc1cccc(O)c1 | 9.7* | 0.5 | -1.5 | 0.3 | -1.3 | -2.1 | 4.7 | 0.7
Cc1ccccc1NC(=O)c1cccc(C(=O)Nc2ccccc2C)n1 | -1.4 | -0.5 | -3.1 | -1.1 | -1.5 | 0.0 | / | /
COc1ccc(C(C)=O)cc1CS(=O)(=O)CC(=O)NCCc1c[nH]c2ccccc12 | 9.0* | 0.7 | 3.8 | -0.9 | 0.0 | 1.5 | 3.8 | 1.0
COc1ccc2c(=O)cc(-c3ccccc3F)oc2c1 | 9.9* | 2.8 | 1.3 | 0.5 | 0.6 | 7.2 | 8.4* | 5.6*
COc1ccc(C(=O)NCC(=O)N2CCN(c3ncccn3)CC2)cc1OC | 8.0* | 0.6 | -2.0 | -0.2 | -1.0 | 2.1 | 3.8 | -0.7
O=C(/C=C/c1ccc(Cl)c(Cl)c1)Nc1cccnc1 | 3.2 | 2.0 | -2.3 | 0.9 | -1.4 | 4.1 | / | /
COCC1CCN(C(=O)C2CCC(=O)N(Cc3ccc(Cl)cc3)C2)CC1 (configuration not stated) | 8.3* | 0.3 | 1.0 | -1.0 | -1.4 | -0.2 | -1.2 | -0.1
Cc1ccc(-c2nc3ncccn3c2NC(=O)Nc2ccc(F)cc2)cc1 | 5.1 | / | -2.9 | 0.8 | -1.1 | 0.4 | / | /
COc1ccc(OCc2cccc(C(=O)Nc3ccc(CN4CCCCC4)cc3)c2)cc1 | 9.9* | -2.2 | 3.6 | 2.7 | -0.6 | 9.9 | 9.4* | 13.6*
O=C(N/N=C/c1cccnc1)c1ccc2ccccc2c1O | 1.9 | 0.6 | 1.6 | 1.6 | -0.8 | 0.4 | / | /

Assay outcomes: PubChem BioAssay, The Scripps Research Institute Molecular Screening Center
